Most compounds without a hit are left out; they make up all but 12% or so of the library.
HP1b chromo inh: HP1-beta chromodomain-methylated histone interaction inhibition; AlphaScreen HP1-beta / biotin-H3K9me3 peptide binding; Potency, µM (doses to about 114 µM), without a hit: at the top dose activity change, negative = inhibition, hits mostly inhibitors; 0.56% of 390,000 active; note: nearly all actives have a fitted effect of over 70% in size
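AlphaScreen: HP1-beta (50 nM) preformed 30 min with biotin-H3(1-18)K9me3 peptide (50 nM) in PBS pH 7.4, 0.01% Tween-20. Compound added for 30 min at RT, then streptavidin donor/nickel chelate acceptor beads (10 ug/mL) for 30 min.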
PLK1 PBD inh: blocks phosphopeptide binding to human PLK1 polo-box domain; Potency, µM, for the others: max response, negative = inhibition, hits mostly inhibitors; 2.8% of 360,000 active; AID 720504; P53350; Plk1 PBD binding of FITC phosphopeptide, fluorescence polarization; note: series mostly up to about 57 µM; % is set by controls: 0 for no effect and ±100 for the full control effect; nearly all actives have a fitted effect of over 65% in size
Sfp inh: Sfp phosphopantetheinyl transferase inhibition; Potency, µM, inactives show largest response in the series, negative = inhibition, actives largely listed as inhibitors; Biochemical Sfp PPTase activity, qHTS; AID 1490; 3.5% of 310,000 active;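 note: the enzyme is Sfp with the accession as filed and its product quenches rhodamine fluorescence; 0% = enzyme reaction without inhibitor and -100% = no enzyme wells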
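Sfp 15 nM + cpd, 15 min RT; start w/ rhodamine-CoA 5 uM, BHQ-2-YbbR 12.5 uM (final); 50 mM Hepes pH 7.6, 10 mM MgCl2, 0.01% NP-40, 0.01% BSA; read 525/598 nm at 0 and 30 min.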
G9a inh: blocks human histone lysine methyltransferase G9a | Q96KQ7 | 8.8% of 350,000 active | G9a H3K9 monomethylation, AlphaScreen, 2 h | Potency, µM (series often up to 102 µM), for inactives: at the top dose activity, negative = inhibition, most hits filed as inhibitors; note: % is set by controls: 0 for no effect and ±100 for the full control effect; nearly all actives have a fitted effect of over 75% in size
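Methyltransferase reactions run at room temperature for 2 h (20 nM enzyme, 500 nM biotin-H3K9 peptide, 20 uM SAM) after a 15 min compound preincubation; product detected by AlphaScreen beads and anti-H3K9me1 antibody.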
JMJD2A Tudor: JMJD2A Tudor domain (human) inhibition | AlphaScreen JMJD2A-Tudor / H3K4me3 peptide binding | 4.4% of 390,000 active | AID 504339 | O75164 | Potency, µM (titrated, usually from 114 µM), inactives show top-dose activity change, negative = inhibition, usual class: inhibitors; note: % is set by controls: 0 for no effect and ±100 for the full control effect; nearly all actives have a fitted effect of over 50% in size
BAZ2B block: blocks human BAZ2B | Potency, µM (titrated, usually from 114 µM), for inactives: at the highest dose activity change, negative = inhibition, hits mostly inhibitors | 4.4% of 360,000 active | AID 504333 | AlphaScreen BAZ2B-H3K14Ac peptide displacement; note: % is set by controls: 0 for no effect and ±100 for the full control effect; nearly all actives have a fitted effect of over 60% in size
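AlphaScreen displacement of biotin-H3(5-23)K14Ac peptide (50 nM final) from BAZ2B (50 nM final) in PBS pH 7.4, 0.01% Tween-20; complex preformed 30 min RT, then compounds (top 110 uM) 30 min RT, beads 20 min dark.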
Active calls of the source: *; ? = inconclusive; · = not tested or not shown; [ ] = dose if it differs, or a comment. Calls come from the whole dose curve; as a rule, active = well fitted curve in the direction sought with a large enough effect; inconclusive = small, poorly fitted or top-dose-only effect, or another doubt; inactive = no such curve, though single readings can be large; an effect the other way counts as inactive or inconclusive. Potency is the fitted concentration of half-maximal effect.

SMILES | HP1b chromo inh | PLK1 PBD inh | Sfp inh | G9a inh | JMJD2A Tudor | BAZ2B block
CCN(CC)C(=O)COc1ccc(-c2ccccc2)cc1 | 33% | -2% | 2% | 14%[59 µM] | 13% | 8%
CN(C)S(=O)(=O)c1cccc(NC(=O)COC(=O)c2cccc(S(=O)(=O)N3CCc4ccccc4C3)c2)c1 | 28% | 5% | 10% | 1.6µM* | -21% | ?
NC(=O)c1c(NC(=O)C2CCCO2)sc2c1CCCCC2 (stereo not given) | ? | 11µM* | -83% | 3.5µM* | ? | -30%
CN(C)c1cc2c(c(N(C)C)c1)C(=O)c1ccccc1C2=O | ? | -7% | ? | 10µM* | ? | 8.9µM*
CC(C)OC(=S)N/C(=N\S(=O)(=O)c1ccccc1)c1ccccc1 | -5% | ? | 14µM* | 11µM* | -34% | 0%
COc1ccc(S(=O)(=O)Nc2cc3c(C(C)=O)c(C)oc3c3ccccc23)cc1 | -8% | -27% | 45µM* | -2%[12.7 µM] | -21%[57.1 µM] | ?
Cc1ccc(C(C[N+](=O)[O-])n2nc(C)cc2C)cc1 (stereo not given) | 15% | 17µM* | -26% | ? | -24% | -13%
COc1ccc(N2C(=O)C(CC(=O)Nc3ccc(F)cc3)N(CCC3=CCCCC3)C2=O)cc1 (stereo not given) | 37% | · | · | 0%[59 µM] | 1% | 4%
O=[N+]([O-])c1cccc(C2CC(c3ccccc3)=NN2c2ccccc2)c1 (stereo not given) | ? | -11% | 1% | 32µM* | 28µM* | ?
Cc1ccc2nc(-c3ccncc3)c(NC3CCCCC3)n2c1 | 21% | -9% | 2% | 16% | -7% | 2%
O=C1CCCCCN1CP(=O)(O)CCc1ccccc1 | 12% | -1% | 10% | 7%[59 µM] | -10% | -6%
COc1ccc(C(=O)N2CCC3(CCCN(Cc4cc(C(F)(F)F)cc(C(F)(F)F)c4)C3)CC2)cc1 | · | · | 14% | -43%[12.7 µM] | · | ·
NC[C@H](O)c1ccc(O)c(O)c1 | -8% | -18% | ? | 9.5µM* | 7.9µM* | ?
CC(=O)NC(C)C(=O)OCC(=O)Nc1ccc(Br)cc1 (stereo not given) | 48% | 1% | 7% | 2% | 44% | -8%
CCOc1ccc(OCCSc2nc(C)cc(=O)[nH]2)cc1 | 10% | 3.4µM* | 23% | 7% | -35%[11.4 µM] | -2%
C#CCOCCOCCOCCNc1nc(N2CCOCC2)nc(N2CCN(C(=O)[C@H](CCCCN)n3cc([C@@H](N)CC(C)C)nn3)CC2)n1 | 48% | -16% | 25% | ? | -26% | -37%
CSC1=N/C(=C\c2ccccc2Cl)C(=O)N1N(C)C | 38% | 2% | -15% | -8% | -21% | -20%
COc1ccc(NC(=O)CCN2CCCCCC2)c(OC)c1 | 10% | -10% | 16% | ? | -17% | -3%
CCOC(=O)c1[nH]c2ccc(OC)cc2c1NC(=O)CCN1CCC(C)CC1 | 25% | 4% | -7% | 4.5µM* | 5% | -16%
Cc1ccc(S(=O)(=O)n2nc(C)c(S(=O)(=O)N3CCOCC3)c2C)cc1 | 48% | 1% | 10% | 35µM* | ? | ?
CSc1ccccc1NC(=O)Nc1cccc2ccccc12 | 26% | -9% | 10% | 79µM* | 3% | 18%
O=C(Nc1ccccc1-c1ccccc1)c1ccccc1 | 40% | 2% | -4% | · | 21% | 4%
CCc1ccc(-c2cc(C)no2)cc1S(=O)(=O)NCc1ccc(OC)cc1 | 44% | · | · | 8%[59 µM] | 13% | 6%
O=C(O)COc1ccccc1/C=N/Nc1ccc(S(=O)(=O)Nc2ccc(Cl)cc2)cc1[N+](=O)[O-] | ? | ? | -10% | 35µM* | ? | 35µM*
O=C(NN=C1CCCC1)c1ccc(Cl)cc1 | 46% | -7% | -1% | -5% | -7% | ?
